Screening data from PubChem.
Cardio protect = myocardial damage modulation in H9c2 cells; protection from H2O2 cell death, % at 20 µM; AID 588492; hit rate 0.63% among 360,000; H9c2 cardiomyocytes, H2O2 injury protection, ATPLite, 2 h;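 active = compounds giving at least 50% protection of heart cells from peroxide-induced death in the single-dose screen, raw or plate-pattern-corrected value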;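 also: 0% = DMSO wells with peroxide and 100% = DMSO wells without peroxide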
SMARCA2 act = SMARCA2 function activation, primary screen; MG213 cells, MMTV-luciferase reporter, dexamethasone, overnight; activation, % at 9.1 µM; hit rate 1% among 370,000; in the data active = activation above about 7.8%;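 also: 0% = vehicle wells and 100% = reference activator wells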
FXN GAA850 act = frataxin GAA850 promoter activation; HEK293 lucGAA850 FXN promoter luciferase reporter, 24 h; percent of 10 µM SAHA response; activation, % at 6 µM; hit rate 0.56% among 360,000; AID 540364;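 active = activation above the average of all compounds screened plus 3 SD, cutoff fixed separately per campaign, cut at about 7.5% in these data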;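 also: 0% = DMSO wells and 100% = 10 µM SAHA wells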
Gli-Sufu block = antagonists of Gli-Sufu signaling. Sufu-KO-LIGHT fibroblasts, Gli luciferase reporter luminescence. inhibition, % at 5 µM. hit rate 0.74% among 340,000. AID 588413;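 active = inhibition above about 55%, limit read from the data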;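 also: 0% = DMSO-treated cells and 100% = wells with medium but no cells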
GalR3 antagonist = antagonists of human GalR3 | HEK293 GalR3-CNG cAMP membrane potential fluorescence; galR3 body fused to GalR1 C-terminus | inhibition, % at 3 µM | hit rate 0.44% among 360,000 | AID 651719;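 active = inhibition above the screen-wide average plus 3 SD, cut at about 13% in these data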;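 also: forskolin and galanin both at EC90 stimulate the cells; cAMP rise reported by CNG channel membrane potential dye signal; 0% = forskolin plus galanin with DMSO and 100% = forskolin alone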
Target sequence (O60755 1-299 limits assumed): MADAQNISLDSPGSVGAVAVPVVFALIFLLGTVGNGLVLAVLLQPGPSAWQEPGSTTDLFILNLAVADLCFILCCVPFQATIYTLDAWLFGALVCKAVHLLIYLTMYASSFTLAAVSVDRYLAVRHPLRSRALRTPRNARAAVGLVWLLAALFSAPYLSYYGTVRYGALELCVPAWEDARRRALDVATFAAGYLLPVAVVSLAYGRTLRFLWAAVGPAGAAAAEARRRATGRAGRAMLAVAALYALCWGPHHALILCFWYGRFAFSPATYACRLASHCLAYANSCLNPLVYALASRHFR
COUP-TFII inh = inhibitors of human COUP-TFII (NR2F2). hit rate 0.7% among 370,000. P24468. inhibition, % at 8.6 µM. HEK293T NGFI-A luciferase reporter, luminescence;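 active = inhibition above a per-plate cutoff, mean inhibition of test wells between control levels plus 3 SD, cut at about 38% in these data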;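 also: cells cotransfected with COUP-TFII expression vector driving the NGFI-A reporter; 0% = median of COUP-TF2 test wells and 100% = reporter-only cells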
SMARCA2 act conf = SMARCA2 activation, confirmation screen; shares compounds with SMARCA2 act; MG213 cells, MMTV-luciferase with dexamethasone, luminescence, overnight; MG213 cells expressing E1A, Rb sequestered; DMSO wells 0%, reference activator 100%; activation, % at 9.1 µM; hit rate 30% among 3,500;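 active = activation above its plate's cutoff, the mean activation of tested wells plus 3 SD, cut at about 7.9% in these data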
VP16 Luc act = GAL4-VP16 reporter activation counter-screen. shares compounds with SMARCA2 act. HEK293 GAL4-VP16 pG5luc reporter, luciferase luminescence; scaled: DMSO wells 0%, SAHA wells 100%. activation, % at 9.1 µM. hit rate 41% among 3,500;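 active = activation above the solvent-only control well mean plus 3 SD, averaged across control plates, cut at about 5.2% in these data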
* marks the source's active call; other numbers are inactive results; . = not tested or not shown. An excerpt weighted towards active compounds, which were near 3.4% of everything screened.

SMILES	Cardio protect	SMARCA2 act	FXN GAA850 act	Gli-Sufu block	GalR3 antagonist	COUP-TFII inh	SMARCA2 act conf	VP16 Luc act
O=[N+]([O-])c1cccc(COc2ccc(CO)cc2)c1	.	9.4*	.	.	-6	-33	9.1*	13*
CNc1ccccc(-c2ccc3cc4c(cc3n2)OCO4)c1=O	2	0	1	41	1	5	.	.
O=C(NCC1CCN(C(=O)C(=O)c2cc3ccccc3o2)CC1)c1ccc2c(c1)OCO2	.	1	.	.	1	-13	.	.
CN1CCN(C(=O)CCN2C(=O)S/C(=C/c3ccc(Cl)cc3)C2=O)CC1	-7	-2	-1	6	0	0	.	.
COc1ccc(C(=O)c2[nH]c(N)c(C(=O)NCCc3c[nH]c4ccccc34)c2-c2ccccc2Br)cc1	.	-4	.	.	-5	9	.	.
O=C(c1cc(-c2ccc(Cl)cc2)on1)N1CCCCCC1	-2	10*	6	-103	-8	-31	8.1*	9.2*
COC(=O)c1c(-c2ccccc2)[nH]c(-c2nccc3ccccc23)c1C(=O)OC	1	8.4*	0	.	-8	-23	0	3
c1ccc(C[C@H]2COc3c4ccccc4nn32)cc1	.	2	.	.	-7	-30	.	.
C=CCC1(CC=C)CCCN1C(=O)c1cc(COc2cccc(OC)c2)on1	-21	-5	-1	14	-10	-3	.	.
CNc1nnc(-c2cc3cc(Cl)ccc3oc2=O)s1	-5	9.7*	4	-46	0	-20	10*	11*
c1cncc(-c2nc3cc4ccccc4cc3[nH]2)c1	-16	8.4*	2	-101	1	-40	13*	17*
O=C(C(=O)N1CCN(c2ccncc2)CC1)c1cccc(Br)c1	.	2	.	.	-6	0	.	.
O=c1c2ccccc2oc2cc(Br)ccc12	-6	0	3	-20	-6	-11	.	.
NC(=O)c1ccc(NC(=O)COC(=O)C2CC3C=CC2C3)cc1 (centres undefined)	1	2	1	-3	-6	4	.	.
COc1ccc(NC(=S)N(CCc2c(C)[nH]c3ccccc23)Cc2cccnc2)cc1	5	9.1*	-2	-17	-2	-70	-2	0
COc1nc(OCC#N)nc(N2CCCCC2)n1	3	-2	2	-2	-3	12	.	.
O=C(/C=C/c1ccco1)N1CCc2ccccc21	-24	9.6*	2	-105	-4	-52	17*	10.0*
O=C(c1ccc(O)c(Br)c1)c1cc(Br)ccc1O	-16	-3	-1	4	4	3	.	.
CC(C)c1ccc(NC(=O)COC(=O)C2CC3C=CC2C3)cc1 (centres undefined)	-2	8.2*	2	-11	-5	-28	3	2
COc1ccc(C(=O)Nc2ccc3c(c2)OCO3)cc1S(=O)(=O)N1CCOCC1	-1	-3	0	.	-5	-2	.	.
Nc1ccccc1C#Cc1ccc2[nH]ccc2c1	-22	10*	4	-82	-3	-45	12*	11*
O=C(/C=C/c1ccc(F)cc1)NCCc1ccc2c(c1)OCCO2	5	-2	-1	1	0	-12	.	.
O=C(NC1=NCCS1)c1ccccc1OCc1ccc(F)cc1	11	10*	-1	16	-5	-7	-1	2
CC(/C=C1\SC(=S)N(NC(=O)c2ccc(O)cc2)C1=O)=C\c1ccccc1	6	9.0*	1	-11	-3	-19	1	1
O=C(N/N=C/c1ccc(Cl)cc1Cl)c1n[nH]c2c1CCCC2	16	9.5*	-3	-63	-12	-13	6	8.0*
SMILES	Cardio protect	SMARCA2 act	FXN GAA850 act	Gli-Sufu block	GalR3 antagonist	COUP-TFII inh	SMARCA2 act conf	VP16 Luc act
O=c1c2ccccc2oc2c1oc1ccccc12	-2	14*	2	-78	-7	-22	5	9.0*
CCCSc1nnc(NC(=O)Nc2ccc(C)cc2)s1	-9	8.0*	0	-13	-4	2	0	1
O=C(NCCCNCCCNC(=O)c1ccccn1)c1ccccn1	-1	12*	0	0	-7	7	-3	1
C(=N\n1cnnc1)/c1ccc(OCc2ccccc2)cc1	0	4	0	5	-5	-27	.	.
C(=N\Nc1ncnc2ccccc12)/c1ccccc1	-12	9.2*	4	-66	-4	-52	11*	9.1*
Clc1ccc(/C=N/Nc2nc(Cl)nc3ccccc23)cc1	-7	12*	5	-88	-6	-40	3	1
COC(=O)[C@]12C[C@H](CC(=O)N3CCN(C(=O)c4ccco4)CC3)C(=O)N(Cc3ccco3)C1=C[C@H](C1CCCC1)O[C@@H]2C	.	-1	.	.	.	-12	.	.
C[C@H](O)[C@@H]1C(=O)N2CCc3c([nH]c4ccccc34)[C@@H]2C[C@@H]1N(C)C(=O)Nc1ccc(Br)cc1	.	-2	.	.	-5	-5	.	.
Cc1ccc(/C=C2\SC(=O)N(CCC(=O)N3CCN(C)CC3)C2=O)cc1	-9	8.9*	2	13	-6	-11	5	6.6*
CCCCC[C@H](C)N1C[C@H](COCc2ccccc2)Oc2cc(N3CCC[C@@H]3COC)ccc2S1(=O)=O	.	-4	.	.	-8	5	.	.
COc1cc(OC)cc(C(=O)N[C@H](C(=O)NC23CC4CC(CC(C4)C2)C3)C(C)C)c1	18	9.9*	1	-6	-5	0	1	0
Cc1ccc(NC(=S)NC(=O)C2CC2)c(C)c1	-8	8.8*	4	-59	-3	-26	4	2
Clc1cccc(/C=N/Nc2ncnc3ccccc23)c1	33	10.0*	4	-86	-5	-34	14*	15*
CC(Sc1nnc(NC2CCCCC2)s1)C(=O)Nc1ccc2c(c1)C(=O)c1ccccc1C2=O (centres undefined)	2	10.0*	3	-42	-4	-14	3	12*
Nc1c(-c2ccccc2)sc2ccc3ccccc3[n+]12	-5	3	2	5	-4	-12	.	.
CSc1ccccc1C(=O)Nc1cc(C)cc(C)c1	0	9.3*	1	-1	-3	-2	5	1
Cc1ccc(NC(=O)N2CCCCCC2)c(C)c1	0	9.6*	1	-15	-4	-24	6	0
C[C@H](CO)N1C[C@H](C)[C@H](CN(C)C(=O)Nc2ccc(N3CCCCC3)cc2)OCc2cnnn2CCCC1=O	.	-1	.	.	-4	-2	.	.
COc1ccc2oc(=O)c(/C(C)=N/Nc3nc(-c4cc(C)ccc4C)cs3)cc2c1	5	-3	0	0	-5	3	.	.
CC(C)Nc1ccc(Nc2ccnc3cc4ccccc4cc23)cc1	-28	12*	-4	11	-2	-19	9.1*	0
